# Reference: PubChem BioAssay
# “And” between values parts separate entries of the source, which are not always exact repeats. Identical values can stand only once. Where a structure was tested more than once in an assay, its records may differ in their call. The source made the active and inactive calls. Unless noted, no stated cut-off is given here; in the data, active means inhibition above about 80%; inactive means the rest.
# What was measured:
# [1] = growth inhibition of RCMB18 medulloblastoma cells, cell-based, cisplatin and BGB IC40 combos (AID 1671462); details: stronger effect = higher value;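 further: cells exposed to compound for four days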
# [2] = growth inhibition of CRL1545 osteosarcoma cells, cell-based, cisplatin and BGB IC20 combos (AID 1671464); details: stronger effect = higher value;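 further: cells exposed to compound for 96 hours before readout; 0% = vehicle DMSO and 100% = high DMSO killing control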
# [3] = LFS_MB_P medulloblastoma growth inhibition, cell-based, chromothripsis tumors, cisplatin or BGB combos (AID 1671449); details: LFS_MB_P medulloblastoma cells;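 further: cells exposed for 96 hours; 0% = vehicle DMSO and 100% = killing by high DMSO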
# [4] = HDN33 neuroblastoma growth inhibition, cell-based, chromothripsis tumors, cisplatin or BGB combos (AID 1671450); details: HDN33 neuroblastoma cells, stronger effect = higher value;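 further: cells exposed to compound for four days; 0% = vehicle DMSO and 100% = cell killing by high DMSO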
# [5] = ICB984 medulloblastoma cell growth inhibition, synergistic combos for chromothripsis tumors, cisplatin or BGB combos (AID 1671451; call rule not given here;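 further: cells exposed for 96 hours before readout; 0% = vehicle DMSO and 100% = killing by high DMSO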); details: ICB984 medulloblastoma cells, drug combinations, stronger effect = higher value
# [6] = LFS_MB_1R medulloblastoma cell growth inhibition, synergistic combos for chromothripsis tumors, cisplatin or BGB combos (AID 1671452); details: LFS_MB_1R medulloblastoma cells, stronger effect = higher value;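 further: cells exposed for 96 hours before readout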
# [7] = HTB85 osteosarcoma cell growth inhibition, synergistic combos for chromothripsis tumors, BGB or cisplatin IC20 combos (AID 1671453); details: HTB85 osteosarcoma cells, drug combinations, stronger effect = higher value;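 further: cells exposed for 96 hours before readout; 0% = vehicle DMSO and 100% = high DMSO killing control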
# [8] = CRL2098 osteosarcoma cell growth inhibition, synergistic combos for chromothripsis tumors, BGB or cisplatin IC20 combos (AID 1671454); details: CRL2098 osteosarcoma cells, drug combinations, stronger effect = higher value;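 further: cells exposed for 96 h before readout; 0% = vehicle DMSO and 100% = killing by high DMSO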
# [9] = HD-MB03 medulloblastoma cell growth inhibition, synergistic combos for chromothripsis tumors, BGB or cisplatin IC20 combos (AID 1671455; in the data active means inhibition above about 83%;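 further: 0% = vehicle DMSO and 100% = high DMSO as cytotoxic control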); details: HD-MB03 medulloblastoma cells, stronger effect = higher value
# [10] = UWB1.289 ovarian carcinoma cell growth inhibition, synergistic combos for chromothripsis tumors, BGB or cisplatin combos (AID 1671456); details: UWB1.289 ovarian carcinoma cells, stronger effect = higher value;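 further: cells exposed to compound for four days; 0% = vehicle DMSO and 100% = killing by high DMSO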
# [11] = LFS_MB_2R medulloblastoma cell growth inhibition, synergistic combos for chromothripsis tumors, cisplatin combos (AID 1671457); details: LFS_MB_2R medulloblastoma cells, stronger effect = higher value;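 further: cells exposed to compound for four days before readout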
# [12] = MDA-MB-436 breast carcinoma cell growth inhibition, synergistic combos for chromothripsis tumors, BGB or cisplatin combos (AID 1671458; call rule not given here;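 further: cells exposed for 96 hours; 0% = vehicle DMSO and 100% = killing by high DMSO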); details: MDA-MB-436 breast carcinoma growth inhibition, drug combinations, stronger effect = higher value
# [13] = UWB1.289_BRCA1 ovarian cancer growth, cell-based, BGB or cisplatin combinations (AID 1671459); details: UWB1.289 BRCA1 ovarian carcinoma, drug combinations, stronger effect = higher value
# [14] = human astrocyte viability loss, single and combined drugs, cytotoxicity control for chromothriptic childhood tumor combination screen, cell-based, BGB or cisplatin IC20 combos (AID 1671460); details: Human astrocytes, drug combinations, stronger effect = higher value;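 further: cells exposed to compounds for 96 hours before viability readout; 0% = vehicle and 100% = killing control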
# [15] = growth inhibition of BT084 medulloblastoma cells, cell-based, ICGC_MB145, cisplatin and BGB IC40 combos (AID 1671461); details: drug combinations, stronger effect = higher value;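 further: cells exposed to drugs for 96 hours; 0% = vehicle DMSO and 100% = high DMSO full killing control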
# [16] = measured here: BGB IC40 combination, at 0.05 µM
# [17] = measured here: combination with cisplatin, at 0.5 µM
# [18] = measured here: with BGB IC20 combination, at 0.5 µM
# [19] = measured here: with cisplatin IC20 combination, at 0.5 µM
# [20] = measured here: combination with BGB IC40, at 0.05 µM
# [21] = measured here: combination with cisplatin, at 5 µM
structure (smiles),measurement,setting,value
CCC1(O)C(=O)OCc2c1cc1n(c2=O)Cc2cc3c(CN(C)C)c(O)ccc3nc2-1 (stereo unspecified),inhibition,[1]; [16],-8.83% and -28.2% and -20.8%
same,inhibition,[1]; [17],55.7% and 30% and 38.3%
same,inhibition,"[1]; single agent, at 5 µM",22.6% and 40.2% and 40.4%
same,inhibition,[2]; at 0.5 µM,78.9% (inactive) and 88.5% (active) and 81.8% (active)
same,inhibition,[2]; [18],91% and 95% and 93.8%
same,inhibition,[2]; [19],72.9% and 85.2% and 75.9%
same,inhibition,"[2]; single agent, at 0.05 µM",35.3% and 52% and 56.4%
same,inhibition,"[2]; single agent, at 5 µM",99.6% and 99.9% and 99.7%
COc1cccc2c1C(=O)c1c(O)c3c(c(O)c1C2=O)CC(O)(C(=O)CO)CC3OC1CC(N)C(OC2CCCCO2)C(C)O1 (stereo unspecified),inhibition,"[3]; at 0.5 µM, stronger effect = higher value",-32.3% (inactive)
same,inhibition,"[3]; measured here: combination with BGB IC20, at 0.005 µM",9.11%
same,inhibition,"[3]; measured here: combination with BGB IC40, at 0.005 µM",-11.4%
same,inhibition,[3]; [20],-11.1%
same,inhibition,"[3]; measured here: combination with cisplatin, at 0.5 µM, stronger effect = higher value",-47.4%
same,inhibition,"[3]; measured here: combination with cisplatin, at 5 µM, stronger effect = higher value",110%
same,inhibition,"[4]; BGB combo, at 5 µM",97.2%
same,inhibition,[4]; at 0.5 µM,23.8% (inactive)
same,inhibition,"[4]; cisplatin combo, at 5 µM",99.2%
same,inhibition,[4]; [18],21.1%
same,inhibition,[4]; [19],4.67%
same,inhibition,"[4]; single agent, at 5 µM",99%
same,inhibition,"[5]; BGB IC20 combo, at 0.005 µM",-23.2%
same,inhibition,"[5]; BGB IC40 combo, at 0.005 µM",-47.6%
same,inhibition,"[5]; BGB IC40 combo, at 0.05 µM",94.7%
same,inhibition,[5]; at 0.5 µM,-38.2% (inactive)
same,inhibition,"[5]; cisplatin combo, at 0.05 µM",94.5%
same,inhibition,"[5]; cisplatin combo, at 0.5 µM",-60.7%
same,inhibition,"[5]; cisplatin combo, at 5 µM",-43.3%
same,inhibition,"[5]; measured here: 5 uM single agent, at 5 µM",-14.9%
same,inhibition,[6]; at 0.5 µM,60.2% (inactive)
same,inhibition,[6]; [20],-55.1%
same,inhibition,[6]; [17],53.5%
same,inhibition,[6]; [21],95%
same,inhibition,[7]; at 0.5 µM,56.2% (inactive)
same,inhibition,"[7]; measured here: with BGB IC20, at 0.5 µM",23.4%
same,inhibition,"[7]; measured here: with BGB IC20, at 5 µM",99%
same,inhibition,"[7]; measured here: with cisplatin IC20, at 0.5 µM",91%
same,inhibition,"[7]; measured here: with cisplatin IC20, at 5 µM",99.6%
same,inhibition,"[7]; single agent, at 5 µM",99.2%
same,inhibition,[8]; at 0.5 µM,30.1% (inactive)
same,inhibition,"[8]; measured here: combination with BGB at IC20, at 0.5 µM",85.5%
same,inhibition,"[8]; measured here: combination with cisplatin at IC20, at 0.5 µM",33.2%
same,inhibition,[9]; at 0.5 µM,70.5% (inactive)
same,inhibition,"[9]; measured here: combo with BGB at IC20, at 0.5 µM",69.8%
same,inhibition,"[9]; measured here: combo with cisplatin at IC20, at 0.5 µM",77.2%
same,inhibition,[10]; at 0.5 µM,12.2% (inactive)
same,inhibition,"[10]; measured here: inhibition with BGB combination, at 0.05 µM",26.6%
same,inhibition,"[10]; measured here: inhibition with cisplatin combination, at 0.05 µM",-27.7%
same,inhibition,[11]; at 0.5 µM,-17% (inactive)
same,inhibition,[11]; [17],-2.89%
same,inhibition,[11]; [21],86.3%
same,inhibition,[12]; at 0.5 µM,24.8% (inactive)
same,inhibition,"[12]; measured here: BGB combination, at 0.5 µM",4.22%
same,inhibition,"[12]; measured here: BGB combination, at 5 µM",64.7%
same,inhibition,"[12]; measured here: cisplatin combination, at 0.5 µM",26.1%
same,inhibition,"[12]; measured here: cisplatin combination, at 5 µM",84.5%
same,inhibition,"[13]; BGB combination, concentration series, at 5 µM",94.3%
same,inhibition,[13]; at 0.5 µM,16.1% (inactive)
same,inhibition,"[13]; cisplatin combination, concentration series, at 5 µM",96.5%
same,inhibition,[14]; at 0.5 µM,50% (inactive)
same,inhibition,"[14]; measured here: combo with BGB IC20, at 0.5 µM",42.8%
same,inhibition,"[14]; measured here: combo with cisplatin IC20, at 0.5 µM",39.2%
same,inhibition,[15]; at 0.5 µM,2.98% (inactive)
same,inhibition,"[15]; cisplatin combination, at 0.5 µM",23.2%
same,inhibition,"[15]; cisplatin combination, at 5 µM",-6.21%
same,inhibition,"[15]; measured here: BGB IC40 combination 0.05 uM, at 0.05 µM",-28.8%
same,inhibition,"[15]; single agent, at 5 µM",27%
same,inhibition,[1]; at 0.5 µM,21.9% (inactive)
same,inhibition,"[1]; cisplatin combo, at 5 µM",71.1%
same,inhibition,[1]; [16],-38.8%
same,inhibition,[1]; [17],44.2%
same,inhibition,"[1]; single agent, at 5 µM",71.6%
same,inhibition,[2]; at 0.5 µM,91.3% (active)
same,inhibition,[2]; [18],85.6%
same,inhibition,[2]; [19],94.1%
same,inhibition,"[2]; single agent, at 0.05 µM",-29.5%
same,inhibition,"[2]; single agent, at 5 µM",99.5%
